Screens as filed in PubChem BioAssay.
An excerpt weighted towards active compounds, which were near 11% of everything screened.
HP1b chromo inh – inhibitors of HP1-beta chromodomain binding to methylated histone tails | AlphaScreen HP1-beta / biotin-H3K9me3 peptide binding | Potency, µM (doses to about 114 µM), for the others: at the top dose activity change, negative = inhibition, actives largely listed as inhibitors | 390,000 compounds, 0.56% hits; note: nearly all actives have a fitted effect of over 70% in size
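AlphaScreen: HP1-beta (50 nM) preformed 30 min with biotin-H3(1-18)K9me3 peptide (50 nM) in PBS pH 7.4, 0.01% Tween-20. Compound added for 30 min at RT, then streptavidin donor/nickel chelate acceptor beads (10 ug/mL) for 30 min.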
VDR inh – inhibitors of human vitamin D receptor; AID 504847; P11473; VDR-SRC2-3 peptide fluorescence polarization, 2 h; Potency, µM, for the others: max response, negative = inhibition, most hits filed as inhibitors; 400,000 compounds, 0.93% hits; note: % is set by controls: 0 for no effect and ±100 for the full control effect
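After 23 nl compound addition and a short centrifugation, plates sat for 2 hours at ambient temperature; polarization of fluorescence then indicated loss of VDR binding to peptide SRC2-3.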
G9a inh – blocks human histone lysine methyltransferase G9a. G9a H3K9 monomethylation, AlphaScreen, 2 h. Q96KQ7. Potency, µM (top dose mostly 102 µM), inactives show at the highest dose activity, negative = inhibition, usual class: inhibitors. AID 504332. 350,000 compounds, 8.8% hits; note: % is set by controls: 0 for no effect and ±100 for the full control effect; nearly all actives have a fitted effect of over 75% in size
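Readings reflect AlphaScreen signal from monomethyl-H3K9 antibody detection. HMT at 20 nM; substrate b-H3K9 500 nM; cofactor SAM 20 uM; 2 h RT reaction; compounds tested as titrations in qHTS with 15 min preincubation.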
BAZ2B inh – inhibitors of human BAZ2B bromodomain; Potency, µM (highest dose often 114 µM), for the others: top-dose activity change, negative = inhibition, usual class: inhibitors; 360,000 compounds, 4.4% hits; AlphaScreen BAZ2B-H3K14Ac peptide displacement; Q9UIF8; note: % is set by controls: 0 for no effect and ±100 for the full control effect; nearly all actives have a fitted effect of over 60% in size
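AlphaScreen displacement of biotin-H3(5-23)K14Ac peptide (50 nM final) from BAZ2B (50 nM final) in PBS pH 7.4, 0.01% Tween-20; complex preformed 30 min RT, then compounds (top 110 uM) 30 min RT, beads 20 min dark.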
PLK1 PBD block – inhibitors of human PLK1 polo-box domain binding; 360,000 compounds, 2.8% hits; Potency, µM, without a hit: max response, negative = inhibition, usual class: inhibitors; AID 720504; Plk1 PBD binding of FITC phosphopeptide, fluorescence polarization; note: series mostly up to about 57 µM; % is set by controls: 0 for no effect and ±100 for the full control effect; nearly all actives have a fitted effect of over 65% in size
JMJD2A Tudor – JMJD2A Tudor domain (human) inhibition | O75164 | AlphaScreen JMJD2A-Tudor / H3K4me3 peptide binding | Potency, µM (highest dose often 114 µM), without a hit: at the highest dose activity change, negative = inhibition, actives largely listed as inhibitors | 390,000 compounds, 4.4% hits; note: % is set by controls: 0 for no effect and ±100 for the full control effect; nearly all actives have a fitted effect of over 50% in size
* hit, by the source's call; ! = repeats disagree; [ ] = another dose, or the depositor's remark. Calls come from the whole dose curve; as a rule, active = well fitted curve in the direction sought with a large enough effect; inconclusive = small, poorly fitted or top-dose-only effect, or another doubt; inactive = no such curve, though single readings can be large; an effect the other way counts as inactive or inconclusive. Potency is the fitted concentration of half-maximal effect.

For CC1(C(=O)NS(=O)(=O)c2cccs2)CCN1C(=O)C1(c2ccc(Cl)cc2)CC1 (stereo not drawn) the results were PLK1 PBD block 5.4%.
Screening COc1ccc(NC(=O)CNc2cc(S(=O)(=O)N3CCOCC3)ccc2NCC2CCCO2)cc1 (stereo not drawn) returned HP1b chromo inh 20.8%, VDR inh -12.0%, G9a inh 6.31µM*, PLK1 PBD block -16.0% and JMJD2A Tudor -33.3%.
CCOC(=O)c1c(N)sc2c1CCS(=O)(=O)C2 was read as HP1b chromo inh inconclusive, VDR inh -2.6%, G9a inh 8.91µM*, BAZ2B inh -4.3%, PLK1 PBD block 26.7µM* and JMJD2A Tudor inconclusive.
`Cc1nc(N(C)C)c2sc(=S)n(C)c2n1` gave HP1b chromo inh 63.2%, VDR inh -1.7%, G9a inh 9.2%, BAZ2B inh -3.1%, PLK1 PBD block -13.0% and JMJD2A Tudor -10.6%.
Cc1cc(Cl)c(C(=O)Nc2cccc(C(F)(F)F)c2)c(C)n1 was read as HP1b chromo inh 10.3%, VDR inh -5.0%, G9a inh 44.7µM*, BAZ2B inh inconclusive, PLK1 PBD block -10.3% and JMJD2A Tudor inconclusive.
`CC(=O)Nc1ccc(S(=O)(=O)N2CCN(CCc3ccccc3)CC2)cc1` gave HP1b chromo inh 19.5%, VDR inh -18.8%, G9a inh 15.2%, BAZ2B inh inconclusive, PLK1 PBD block 2.0% and JMJD2A Tudor -17.3%.
`COc1c(/C=N/Nc2ccc([N+](=O)[O-])cc2[N+](=O)[O-])c(C)nn1-c1ccccc1` gave HP1b chromo inh -2.2%, VDR inh -9.0%, G9a inh 81.0%[59 µM], BAZ2B inh -22.2%, PLK1 PBD block -3.2% and JMJD2A Tudor -26.8%.
Screening O=[N+]([O-])c1ccccc1OCC(O)CN1CCN(CC(O)COc2ccccc2[N+](=O)[O-])CC1 (stereo not drawn) returned HP1b chromo inh 18.1%, VDR inh -16.8%, BAZ2B inh 4.8%, PLK1 PBD block 7.9% and JMJD2A Tudor -12.0%.
`CN(C)c1ccc(C(=O)c2ccc(N(C)C)c(N)c2)cc1N` gave HP1b chromo inh inconclusive, VDR inh -4.5%, G9a inh 79.4µM*, BAZ2B inh 50.1µM*, PLK1 PBD block 5.2% and JMJD2A Tudor 56.2µM*.
For CN(C)c1ccc(Nc2nc(N)c3ccccc3n2)cc1 the results were HP1b chromo inh 31.6µM*, VDR inh 8.0%, G9a inh 10µM*, BAZ2B inh 14.1µM*, PLK1 PBD block -6.9% and JMJD2A Tudor 39.8µM*.
For Cc1nc2n(c(=O)c1CCN1CCC(c3noc4cc(F)ccc34)CC1)CCCC2O (stereo not drawn) the results were VDR inh -11.5% and G9a inh 29.9µM*.
For O=S(=O)(c1ccc(-c2cnc(C3CC3)o2)cc1)N1CCN(c2ccc(F)cc2)CC1 the results were HP1b chromo inh 22.7%, VDR inh -1.6%, G9a inh -3.9%[12.7 µM], BAZ2B inh -22.3% and JMJD2A Tudor -12.3%.
For O=C1CCCN2N=C(SCC(=O)Nc3ccccc3C(F)(F)F)SC2=N1 the results were HP1b chromo inh inconclusive, VDR inh 1.8%, G9a inh 19.2%, BAZ2B inh 56.2µM*, PLK1 PBD block 0.7% and JMJD2A Tudor inconclusive.
CNC(=S)N(Cc1ccco1)Cc1cc2cc(OC)ccc2[nH]c1=O was read as HP1b chromo inh -2.7%, VDR inh -5.7%, BAZ2B inh -7.5%, PLK1 PBD block -7.8% and JMJD2A Tudor -22.5%.
C=CCc1ccc(OCCCOc2ccc(C)c(C)c2)c(OC)c1 was read as HP1b chromo inh 155.5%, VDR inh 1.7%, G9a inh 275.2%, BAZ2B inh 176.5%, PLK1 PBD block -6.9% and JMJD2A Tudor 123.4%.
`Clc1cc(Cl)c2nc(N3CCCCC3)sc2c1` gave HP1b chromo inh 102.7%, VDR inh -20.5%, G9a inh inconclusive, BAZ2B inh 141.4%, PLK1 PBD block 23.8µM* and JMJD2A Tudor 118.7%.
Screening Cc1cccnc1NC(=O)CN1C(=O)COc2ccc(Cl)cc21 returned HP1b chromo inh 46.4%, VDR inh -5.1%, G9a inh 20.6%, BAZ2B inh 56.2µM*, PLK1 PBD block 4.0% and JMJD2A Tudor 0.3%.
Screening CC1(C)C2CCC(CN=C(N)CSS(=O)(=O)O)C1C2 (stereo not drawn) returned PLK1 PBD block 4.74µM*.
Cc1cc2cc(CN(CCN3CCOCC3)C(=O)Nc3ccccc3F)c(=O)[nH]c2cc1C was read as HP1b chromo inh 3.2%, VDR inh 0.9%, G9a inh -38.8%, BAZ2B inh -26.1%, PLK1 PBD block -1.3% and JMJD2A Tudor -13.3%.
Screening CN(CC(=O)Nc1ccc(Cl)cc1)C(=O)C1CCCC1 returned HP1b chromo inh 18.7%, VDR inh 15.2%, G9a inh 2.7%, BAZ2B inh 34.4%, PLK1 PBD block -9.3% and JMJD2A Tudor -10.3%.
For Cc1cc(C(=O)N/N=C/c2cc(Cl)cc([N+](=O)[O-])c2O)c2ccccc2n1 the results were HP1b chromo inh inconclusive, VDR inh 2.5%, G9a inh inconclusive, BAZ2B inh 39.8µM*, PLK1 PBD block -14.7% and JMJD2A Tudor 56.2µM*.
O=C(O/N=C1/CCSc2ccccc21)c1ccc(F)cc1 was read as HP1b chromo inh 80.7%, VDR inh 8.3%, G9a inh 10.7%[12.7 µM], BAZ2B inh -3.2%, PLK1 PBD block -1.5% and JMJD2A Tudor 22.5%.
Screening Cc1cc(C2C(C#N)=C(N)SC(N)=C2C#N)c(C)s1 returned HP1b chromo inh 18.1%, VDR inh inconclusive, G9a inh 1.26µM*, BAZ2B inh -6.1%, PLK1 PBD block 11.8% and JMJD2A Tudor inconclusive.
CCOc1ccc(S(=O)(=O)NCc2ccccn2)cc1NC(=O)c1ccccc1 was read as HP1b chromo inh 14.8%, VDR inh 12.0%, G9a inh -5.1%, BAZ2B inh -31.5%, PLK1 PBD block 4.7% and JMJD2A Tudor 7.94µM*.
For Cc1nc2ccccc2nc1SCC(=O)c1ccccc1 the results were HP1b chromo inh 13.5%, VDR inh -3.7%, G9a inh inconclusive, BAZ2B inh 30.8%, PLK1 PBD block -10.0% and JMJD2A Tudor 6.3%.
For COC(=O)C(C(C)C)N(Cc1cc(OC)cc(OC)c1)S(=O)(=O)CCl (stereo not drawn) the results were HP1b chromo inh 82.0%, VDR inh 3.6%, PLK1 PBD block 0.4% and JMJD2A Tudor 15.1%.
For CCOc1cc(N2CCOCC2)c(OCC)cc1NS(=O)(=O)c1cc(NC(C)=O)ccc1OC the results were HP1b chromo inh 12.2%, VDR inh 7.2%, G9a inh 44.7µM*, BAZ2B inh 70.8µM*, PLK1 PBD block -16.9% and JMJD2A Tudor -32.5%.
